# Measurements published in PubChem BioAssay (NCI).
# The panel holds about 83,000 compounds, 20% with a hit somewhere; the sample as a whole holds those more often.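 48-hour exposure, single concentration, 96-well plates; percent growth endpoint where 0 means no net growth. Active: below 10.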 Unmarked numbers belong to inactive results. The source made the active and inactive calls.
# Assays:
# Assay in all cases: NCI-60 one-dose screen, 48 h (100 = growth as untreated, 0 = no growth, -100 = all killed)
# Settings in all cases: 10 µM
# BT-549 breast = system: BT-549 breast
# MDA-MB-435 melanoma = system: MDA-MB-435 melanoma
# SW-620 colon = system: SW-620 colon
# MCF7 breast = system: MCF7 breast
# HCT-116 colon = system: HCT-116 colon
# HCC-2998 colon = system: HCC-2998 colon
# KM12 colon = system: KM12 colon
SMILES,growth (BT-549 breast),growth (MDA-MB-435 melanoma),growth (SW-620 colon),growth (MCF7 breast),growth (HCT-116 colon),growth (HCC-2998 colon),growth (KM12 colon)
COc1ccc2c(c1)C(=O)c1c-2c(=O)n(CCCN(C)C)c2cc(OC)c(OC)cc12,86.1%,80.9%,56.8%,28.4%,53.1%,82.8%,69.5%
COc1ccccc1/C=C/C(=O)c1ccccc1,88.4%,70.7%,14.9%,32.2%,55.3%,101%,27.9%
O=C(CCCCC[P+](c1ccccc1)(c1ccccc1)c1ccccc1)NC(COC(=O)C(Cl)Cl)(COC(=O)C(Cl)Cl)COC(=O)C(Cl)Cl,94.9%,102%,107%,95.2%,100%,109%,107%
COC(=O)[C@@H]1[C@H](O)[C@H](C)[C@H](O)[C@@](C)(O)/C=C\C=C(C)C(=O)Nc2c(C)c(OC(C)=O)c3c(c2O)C(=O)C(C)=C2OCOC(=C23)C(C)=C[C@@](C)(O)[C@H](O)[C@@H](C)[C@H]1OC(C)=O,105%,105%,124%,114%,114%,120%,112%
Cc1nc2oc3ccccc3c(=O)c2cc1C(=O)NCc1ccccc1,88%,65.3%,72.4%,43.8%,59.8%,37.9%,31.3%
Nc1nc(N=Nc2ccc(O)cc2)cc(=O)[nH]1,95.5%,98.3%,104%,101%,112%,106%,111%
COc1ccc(-c2nn(-c3cccc(NC(=O)Nc4ccc(Cl)c(C(F)(F)F)c4)c3)cc2-c2ccncc2)cc1Cl,11.2%,-24.3% (active),17.7%,1.57% (active),8.61% (active),37.7%,4% (active)
O=C(Nc1cccc(-n2cc(-c3ccncc3)c(-c3ccc(O)c(Cl)c3)n2)c1)c1cccc(C(F)(F)F)c1,43.9%,33.7%,26.1%,13.9%,21.7%,25.7%,20.2%
CN(CCc1ccccn1)c1ccccc1,104%,120%,111%,95.9%,101%,103%,104%
COC(=O)c1c(-c2ccccc2)csc1NC(=O)c1c(-c2ccccc2)noc1C,59.2%,32.7%,19.4%,24.6%,6% (active),63.5%,27.9%
Cc1ccc(NC(=O)Nc2c(Cl)cccc2Cl)cn1,118%,38.3%,127%,91.8%,104%,104%,105%
CCN(CC)CCOc1nc2ccc(OC)cc2c2c1-c1ccc(OC)cc1C2=O,65.1%,-22.7% (active),-59.4% (active),-58.6% (active),-98.3% (active),38.6%,-82% (active)
COc1ccc(-c2nc(-c3nc4ccc(OC)cc4[nH]3)cc3c2[nH]c2ccccc23)cc1,39.8%,39.2%,40.6%,31.8%,21.3%,57.4%,20.4%
O=C(Nc1cccc(Cl)c1)Nc1nccs1,90.1%,62%,103%,57.8%,94%,89.7%,81.2%
COc1ccc(S(=O)(=O)NCCCNc2nccc(-c3c(-c4ccc(F)cc4)nc4sccn34)n2)cc1,70.6%,27.9%,74.8%,33.6%,42.1%,65.5%,40.6%
COc1ccc(Cn2c(C(N)=O)cc3c2-c2nc(N)ncc2CCC3)cc1,109%,97.2%,91.3%,92.7%,101%,104%,97.5%
COc1ccc(-c2nn(-c3cccc(NC(=O)Nc4cc(C(F)(F)F)cc(C(F)(F)F)c4)c3)cc2-c2ccncc2)cc1Cl,-1.8% (active),-42.8% (active),10.9%,0.561% (active),-22% (active),8.03% (active),-2.5% (active)
COc1cc(Cl)cc(-c2nn(-c3cccc(NC(=O)Nc4ccc(Cl)c(C(F)(F)F)c4)c3)cc2-c2ccncc2)c1,9.81% (active),-16.8% (active),12.7%,2.57% (active),3.39% (active),18.1%,9.1% (active)
